Measurements as given in PubChem BioAssay (NCATS).
A number with no mark means an inactive call. Results filed as inconclusive are left out. Entries that show only a call come without a potency. The source made the active and inactive calls. Calls follow the shape of the dose curve; as a rule, active = well fitted curve in the direction sought with a large enough effect; inconclusive = small, poorly fitted or top-dose-only effect, or another doubt; inactive = no such curve, though single readings can be large; an effect the other way counts as inactive or inconclusive.

These compounds were tested against Cytochrome P450 2C9 (Homo sapiens) (UniProt P11712) (assay: qHTS Assay for Inhibitors and Substrates of Cytochrome P450 2C9 (AID 883; also: nearly all actives have a fitted effect of over 60% in size)). Details: recombinant CYP2C9, luciferin-H luminescence, 60 min; series mostly up to 57.1 µM.
Cytochrome P450 2C9 (Homo sapiens), sequence (P11712 whole entry, looked up): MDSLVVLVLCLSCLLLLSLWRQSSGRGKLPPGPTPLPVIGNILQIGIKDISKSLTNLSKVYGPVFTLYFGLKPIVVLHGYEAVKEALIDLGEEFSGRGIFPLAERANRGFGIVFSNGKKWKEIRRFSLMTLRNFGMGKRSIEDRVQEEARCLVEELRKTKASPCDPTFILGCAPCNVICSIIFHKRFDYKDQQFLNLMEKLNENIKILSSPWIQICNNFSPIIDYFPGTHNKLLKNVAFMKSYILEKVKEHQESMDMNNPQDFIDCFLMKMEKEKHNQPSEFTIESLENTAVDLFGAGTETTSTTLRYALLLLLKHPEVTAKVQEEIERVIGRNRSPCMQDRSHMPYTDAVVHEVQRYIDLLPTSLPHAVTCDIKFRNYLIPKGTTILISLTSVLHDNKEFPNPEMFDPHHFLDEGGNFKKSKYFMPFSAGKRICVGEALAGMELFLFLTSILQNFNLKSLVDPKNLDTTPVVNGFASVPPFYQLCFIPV
Outline: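 CYP2C9 deoxyluciferin hydroxylation, 37C, 60 min with NADPH regeneration; 10nM enzyme, 100uM Luciferin-H (KM). Glo detection reagent stopped reaction; luminescence normalized to sulphaphenazole (57uM) full inhibition.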
In the case of `CCNc1ncc2nc(C)c(=O)n(-c3ccc(OC)cc3)c2n1`, the Potency is reported as “inactive”.
`CN(C)C(=O)c1ccc(-c2nc(NC3CCNCC3)c3ccccc3n2)cc1` gave an activity change, negative = inhibition of 46.2% [at 2.29 µM].
`COc1ccc(CNc2ncncc2-c2cccnc2)c(OC)c1` showed an activity change, negative = inhibition of 26.1% [at 2.29 µM].
`COc1ccccc1-c1cc(NCc2ccccc2)ncn1` showed an activity change, negative = inhibition of 35.7% [at 2.29 µM].

These compounds were tested against Cytochrome P450 3A4 (Homo sapiens) (UniProt P08684) (assay: qHTS Assay for Inhibitors and Substrates of Cytochrome P450 3A4 (AID 884; also: potency is read from the fitted curve at half-maximal effect; nearly all actives have a fitted effect of over 50% in size)). Details: recombinant CYP3A4, Luciferin-PPXE luminescence; series mostly up to 57.1 µM.
Cytochrome P450 3A4 (Homo sapiens), sequence (P08684 whole entry, looked up): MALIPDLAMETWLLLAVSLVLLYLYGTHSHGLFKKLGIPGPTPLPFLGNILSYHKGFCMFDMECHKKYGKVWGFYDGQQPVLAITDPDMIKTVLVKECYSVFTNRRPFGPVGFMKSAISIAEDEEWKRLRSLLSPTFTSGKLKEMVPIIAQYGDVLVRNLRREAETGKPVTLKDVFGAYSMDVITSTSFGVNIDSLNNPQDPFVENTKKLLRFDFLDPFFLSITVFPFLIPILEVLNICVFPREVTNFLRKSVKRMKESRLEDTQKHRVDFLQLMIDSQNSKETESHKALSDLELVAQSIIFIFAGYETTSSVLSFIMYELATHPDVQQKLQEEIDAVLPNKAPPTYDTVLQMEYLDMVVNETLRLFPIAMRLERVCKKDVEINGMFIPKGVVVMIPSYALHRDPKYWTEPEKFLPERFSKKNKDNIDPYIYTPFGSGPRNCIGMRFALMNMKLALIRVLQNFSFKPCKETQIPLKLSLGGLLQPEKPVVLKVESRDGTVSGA
Outline: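 20 nM human CYP3A4 with 25 uM Luciferin-PPXE (at KM) in 200 mM KPO4, preincubated 10 min with compound; NADPH regeneration started a 60 min RT reaction. Luciferin detected by luminescence, normalized to 57 uM ketoconazole as full inhibition.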
With `Cn1c(=O)c(-c2cccs2)nc2cncnc21` the Potency was 7940 nM (active).
`COc1ccccc1CNc1ncncc1-c1cccnc1` was tested, and the Potency was 794 nM (active).
`Cc1cnc(CNc2ncncc2-c2cccc(C#N)c2)cn1` was tested, and the Potency was 2000 nM (active).
In the case of `COc1ccc(CNc2ncncc2-c2cccnc2)c(OC)c1`, the Potency is reported as 501 nM (active).
`Fc1ccc(Nc2ncncc2-c2ccoc2)cc1` was tested, and the Potency was 501 nM (active).
With `COc1cccc(Nc2ncc3nc(C)c(=O)n(CCc4ccccc4)c3n2)c1` the Potency was 7940 nM (active).
In the case of `CS(=O)(=O)Nc1cccc(-c2cncnc2Nc2ccc(F)cc2)c1`, the Potency is reported as 316 nM (active).
`Fc1ccc(Nc2ccnc(-c3ccoc3)n2)cc1` was tested, and the Potency was 7940 nM (active).
With `N#Cc1cccc(-c2cncnc2NCc2cccs2)c1` the Potency was 1260 nM (active).

Each compound was assayed against Cytochrome P450 3A4 (Homo sapiens) (UniProt P08684) (assay: qHTS Assay for Activators of Cytochrome P450 3A4 (AID 885; also: nearly all actives have a fitted effect of over 65% in size)). Details: recombinant CYP3A4, Luciferin-PPXE luminescence, 60 min; series mostly up to 57.1 µM.
Outline: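 Quantitative HTS format: compounds preincubated with 20nM human CYP3A4 and Luciferin-PPXE substrate at KM, reaction started by NADPH regeneration, stopped after 60 min, luciferase luminescence read 20 min later.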
For `N#Cc1cccc(-c2nc3cnc(N4CCOCC4)nc3n(C3CC3)c2=O)c1`, the Potency was “inactive”.
For `CC(=O)NCCNc1ccnc(-c2ccccc2C(F)(F)F)n1`, the Potency was “inactive”.
For `CCNc1ncc2nc(-c3cc(F)cc(F)c3)c(=O)n(C[C@H]3CCCO3)c2n1`, the Potency was “inactive”.
For `COc1cccc(-c2cncnc2N(C)Cc2ccco2)c1`, the Potency was “inactive”.
For `CCNc1ncc2nc(C)c(=O)n(Cc3cccs3)c2n1`, the Potency was “inactive”.
With `Cn1c(=O)c(-c2cccs2)nc2cncnc21` the Potency was “inactive”.
In the case of `CCNc1ncc2nc(C)c(=O)n(Cc3ccc(F)cc3)c2n1`, the Potency is reported as “inactive”.
For `COc1ccccc1CNc1ncncc1-c1cccnc1`, the Potency was “inactive”.
For `Cc1cnc(CNc2ncncc2-c2cccc(C#N)c2)cn1`, the Potency was “inactive”.
In the case of `COc1ccc(CNc2ncncc2-c2cccnc2)c(OC)c1`, the Potency is reported as “inactive”.
For `Fc1ccc(Nc2ncncc2-c2ccoc2)cc1`, the Potency was “inactive”.
`COc1cccc(Nc2ncc3nc(C)c(=O)n(CCc4ccccc4)c3n2)c1` was tested, and the Potency was “inactive”.
In the case of `COc1ccc2[nH]cc(CCNc3ncncc3-c3c(C)noc3C)c2c1`, the Potency is reported as “inactive”.
With `COc1ccc(Oc2ncc3ncc(=O)n(C)c3n2)cc1` the Potency was “inactive”.
For `CS(=O)(=O)Nc1cccc(-c2cncnc2Nc2ccc(F)cc2)c1`, the Potency was “inactive”.
For `c1csc(CNc2cc(-c3ccoc3)ncn2)c1`, the Potency was “inactive”.
For `COc1ccc(CNc2cc(-c3ccoc3)ncn2)c(OC)c1`, the Potency was “inactive”.
In the case of `Fc1ccc(Nc2ccnc(-c3ccoc3)n2)cc1`, the Potency is reported as “inactive”.
With `N#Cc1cccc(-c2cncnc2NCc2cccs2)c1` the Potency was “inactive”.
